Source: PubChem
KB-3-1 tox: kills parental KB-3-1 adenocarcinoma cells. KB-3-1 viability, CellTiter-Glo ATP luminescence, 72 h. Potency, µM (titrated, usually from 46.1 µM), usual class: cytotoxic. hit rate 1.4% among 400,000. AID 1347075; also: % is scaled to controls: 0 for no effect and ±100 for the full control effect; nearly all actives have a fitted effect of over 60% in size
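Here the drug-naive KB-3-1 line serves as comparator for MDR sub-line selectivity; cells received compound titrations, 72 h at 37 °C, then CellTiter-Glo readout.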
SW480 rereplic: DNA re-replication induction in SW480 cells | AID 624297 | SW480 DNA re-replication, Hoechst DNA content imaging, 48 h | Potency, µM (highest dose often 46.1 µM), for inactives: at the highest dose re-replication activation, usual class: activators | hit rate 1.8% among 340,000; also: % of control where 0% means no effect; nearly all actives have a fitted effect of over 55% in size
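Image-based DNA-content assay: after two days of treatment, nuclei were labelled with the DNA dye Hoechst and imaged, and hits were compounds raising the count of nuclei showing high fluorescence intensity.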
PINK1 expr mod: changes PINK1 expression; PINK1 immunofluorescence, high-content cytometry, 24 h; Potency, µM (titrated, usually from 76.6 µM), for inactives: at the highest dose activation (PINK1 increase), most hits filed as activators; hit rate 0.2% among 410,000; AID 624263; active = well fitted activation curve with a large enough effect; inconclusive = small, poorly fitted or top-dose-only effect; cell line not stated here; also: % of control where 0% means no effect; nearly all actives have a fitted effect of over 65% in size
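PINK1 protein level read as immunofluorescence by microplate cytometer in a fixed, stained stable cell line after 24 h exposure to five compound concentrations, with CCCP as control.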
MCF10A rerep: induces DNA re-replication in MCF 10a normal breast cells | AID 624296 | MCF 10A DNA re-replication, Hoechst nuclear intensity, 48 h | Potency, µM (titrated, usually from 46.1 µM), for the others: top-dose activity, positive = re-replication, usual class: activators | hit rate 2.9% among 350,000; also: % of control where 0% means no effect; nearly all actives have a fitted effect of over 50% in size
KB-V1 MDR tox: kills drug-selected multidrug resistant KB-V1 cells; KB-V1 MDR cells viability, CellTiter-Glo, 72 h; Potency, µM (top dose mostly 46.1 µM), hits mostly cytotoxic; hit rate 3.4% among 400,000; AID 1347076; also: % is scaled to controls: 0 for no effect and ±100 for the full control effect; nearly all actives have a fitted effect of over 60% in size
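KB-V1 MDR subline cells in DMEM (phenol-red free, 10% FBS) exposed to compounds in qHTS concentration series for 72 h at 37 degrees C. Viability read by CellTiter-Glo luminescence; concentration-effect curves fitted after normalization and correction.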
PTAP TSG101 blk: blocks PTAP/TSG101 interaction to inhibit HIV-1 budding; Q99816; Fluorescence polarization, FITC-PTAP peptide / Tsg101 binding; Potency, µM (top dose mostly 115 µM), without a hit: top-dose activity change, negative = inhibition, hits mostly inhibitors; 340,000 tested, under 10 active; active = well fitted inhibition curve with a large enough effect in the main read-out, with a control signal flat, not every such curve was filed as active; inconclusive = small, poorly fitted or top-dose-only effect, or effect the other way, or a change in a side signal; inactive = no such curve, though single readings can be large or run the other way; also: % of control where 0% means no effect
Target sequence (Q99816 whole entry, looked up): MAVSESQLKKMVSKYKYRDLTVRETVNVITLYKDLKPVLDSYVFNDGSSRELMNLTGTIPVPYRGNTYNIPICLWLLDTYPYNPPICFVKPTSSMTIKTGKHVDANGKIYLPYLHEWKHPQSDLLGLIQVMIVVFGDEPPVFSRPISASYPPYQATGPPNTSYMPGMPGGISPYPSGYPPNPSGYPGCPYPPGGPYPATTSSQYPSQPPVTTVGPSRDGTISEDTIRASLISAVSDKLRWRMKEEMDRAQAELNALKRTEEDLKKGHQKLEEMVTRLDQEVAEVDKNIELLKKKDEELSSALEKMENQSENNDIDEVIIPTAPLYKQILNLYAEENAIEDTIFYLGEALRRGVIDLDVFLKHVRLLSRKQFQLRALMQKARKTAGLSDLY
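Compounds were pin-transferred onto Tsg101 binding domain (10 uM final) in HEPES pH 7.5 buffer, then FITC-PTAP peptide was added at 50 nM final. After 20 min at RT, polarization reported peptide displacement across a qHTS concentration series.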
* = called active by the depositor; i = inactive; ? = inconclusive; . = no result given; [ ] = another dose, or the depositor's remark. Shown are actives, neighbours in structure and some others; about 6.8% of the full set was active somewhere. Unless noted, calls follow the shape of the dose curve; as a rule, active = well fitted curve in the direction sought with a large enough effect; inconclusive = small, poorly fitted or top-dose-only effect, or another doubt; inactive = no such curve, though single readings can be large; an effect the other way counts as inactive or inconclusive. Potency is read from the fitted curve at half-maximal effect.

SMILES	KB-3-1 tox	SW480 rereplic	PINK1 expr mod	MCF10A rerep	KB-V1 MDR tox	PTAP TSG101 blk
CNc1ncnc2c1ncn2[C@@H]1O[C@H](CO)[C@@H](O)[C@H]1O	i	0.3%	2.6%	19.8%	i	-3.1%
COc1cc(=O)n2c(c1C(=O)N(C)Cc1nonc1C)CCN(C(=O)c1cccc(C)c1C)CC2	.	.	-1.2%	.	.	.
Cc1ccccc1CN1C(=O)c2ccccc2C1c1nnnn1-c1ccc2c(c1)OCCO2 (stereo not given)	2.91µM*	.	3.0%	.	5.8µM*	.
CCOc1cccc2sc(N3CCN(C(=O)c4ccc5c(c4)CCCC5)CC3)nc12	.	.	-1.6%	.	.	.
COc1ccc(N2CCN(c3oc(/C=C/c4cc(OC)c(OC)c(OC)c4)nc3C#N)CC2)cc1	.	.	1.2%	.	.	.
CCc1c(C)nc2ncnn2c1N1CCC(C(=O)NCc2cccs2)CC1	i	?	0.4%	-3.4%	i	-3.5%
COc1ccc(OC)c(NC(=O)C2CCN(c3cc(-c4ccccc4)nc4ncnn34)CC2)c1	i	0.0%	-1.7%[38.3 µM]	21.8%	14.6µM*	-10.3%
Cc1ccc(Cc2cnc(NC(=O)c3ccco3)s2)cc1	i	17.6%	.	15.2%	18.4µM*	-11.1%
O=S1(=O)N=C(Oc2ccc3ccccc3c2)c2ccccc21	i	.	.	.	i	.
Cc1c(C)n(Cc2ccc(F)cc2)c2ccc(C(=O)Nc3ccc(Cl)cc3)cc12	?	.	5.5%	.	i	.
COc1ccc(OC)c(S(=O)(=O)NCCc2csc3nc(-c4ccccc4)nn23)c1	.	.	1.5%	.	.	.
Cc1ccc(NC(=O)Cn2cccc2)cc1Cl	i	-2.8%	4.3%[38.3 µM]	-6.9%	18.4µM*	-2.5%
CCc1oc2ccccc2c1C(=O)CCN1CCCCC1	i	11.5%	3.6%[38.3 µM]	9.2µM*	i	-3.5%
Cc1nc(SCc2nc3cc(Cl)c(F)cc3[nH]2)c2oc3ccccc3c2n1	?	?	14.1µM*	?	?	13.1%
Cc1ccccc1NC(=O)c1sc2nc3c(c(-c4ccco4)c2c1N)CCCC3	i	16.4µM*	.	?	i	-9.2%
Cc1ccc([N+](=O)[O-])c(OCCN2CCC(Cc3ccccc3)CC2)c1	?	24.0%	1.4%	?	20.6µM*	-5.2%
FC(F)(F)c1nnc(-c2ccccc2)nc1Oc1ccc(Cl)cc1Cl	i	-4.4%	-1.5%	3.26µM*	i	-4.5%
NC(=O)c1sc2nc3c(c(-c4cccs4)c2c1N)CCCCC3	i	?	0.0%	12.6µM*	i	-6.4%
C=CCc1ccccc1OCCn1c(C2CC(=O)N(Cc3ccc(F)cc3)C2)nc2ccccc21 (stereo not given)	?	.	-1.5%	.	?	.
Cc1ccccc1-n1c(SCC(=O)c2c(N)n(C)c(=O)n(C)c2=O)nnc1-c1cccnc1	i	-1.0%	-0.3%	?	i	0.4%
CC1CCC(NC(=O)c2ccc3c(c2)N(Cc2ccccc2F)C(=O)c2ccccc2S3)CC1 (stereo not given)	i	.	1.5%	.	i	.
COC(=O)CCC(=O)Nc1ccc(Cl)c(Cl)c1	i	-2.8%	-0.8%[38.3 µM]	4.1%	i	-1.9%
Cc1nc2c3ccccc3nc(NNC(=O)CCC(=O)N3CCN(c4cccc(C(F)(F)F)c4)CC3)n2n1	?	.	-0.5%	.	i	.
COc1ccc2c(c1)OC[C@H]1[C@H]2N2C(=O)c3cc(Cl)ccc3NC(=O)[C@@]2(C)[C@H]1c1ccccc1	i	?	0.7%	-5.4%	i	-3.2%
O=C(CCc1ccccc1)NC(NC(=S)Nc1cccc(Cl)c1)C(Cl)(Cl)Cl (stereo not given)	i	-11.3%	.	5.8µM*	?	-7.1%
SMILES	KB-3-1 tox	SW480 rereplic	PINK1 expr mod	MCF10A rerep	KB-V1 MDR tox	PTAP TSG101 blk
O=C(O)c1ccc(Cl)cc1Nc1nc2cc(Cl)ccc2o1	16.4µM*	5.5%	13.8%	20.6µM*	16.4µM*	-7.8%
COc1cccc(-n2cc(C(=O)Nc3cc(OC)c(OC)c(OC)c3)c3ccccc3c2=O)c1	.	.	7.1%	.	.	.
CCOc1ccc(N(CC)S(=O)(=O)N2CCCC(C(=O)NCc3ccccc3Cl)C2)cc1 (stereo not given)	i	.	-0.8%	.	i	.
O=C(Cn1cnc2c(OCc3ccccc3)ncnc21)NCc1ccccc1	i	14.6µM*	?	?	i	-3.5%
Cc1cccc(Cc2cnc(NC(=O)c3ccc(C)o3)s2)c1	?	5.7%	2.1%	2.59µM*	i	1.1%
COc1ccc(/C(O)=C/c2nc3ccc(C(=O)NCCc4cccc(C)c4)cc3[nH]c2=O)cc1OC	10.3µM*	?	19.8%	?	i	-2.5%
C/C(=C\C(=O)c1ccc(F)cc1)Nc1ccc(N2CCOCC2)cc1	i	-0.1%	12.8%	-0.2%	20.6µM*	-4.3%
Cc1cccc(N2CCN(C(=O)C3CCCN(S(=O)(=O)c4cccc5nsnc45)C3)CC2)c1C (stereo not given)	i	.	5.6%	.	i	.
COCCn1c(=O)c(-c2cccc(C#N)c2)nc2cnc(N(C)C)nc21	.	.	0.7%	.	.	.
CCOc1ccc(NC(=O)CSc2nnc(CNC(=O)C34CC5CC(CC(C5)C3)C4)n2CC)cc1	i	.	0.9%	.	i	.
Cc1ccc(N2CC(NC(=O)c3ccc(S(=O)(=O)N4CCOCC4)cc3)CC2=O)cc1 (stereo not given)	.	.	-0.6%	.	.	.
Cc1oc2ncn(C)c(=O)c2c1C(=O)N1CCN(c2ccccc2F)CC1	i	.	4.6%	.	i	.
COc1cccc(/C=N/NC(=O)C(=O)N/N=C/c2cccc(OC)c2OC)c1OC	i	16.4µM*	4.2%	7.1%	i	-3.0%
COc1ccc(OC)c(CN2CCOc3ccc(C(O)c4cccnc4)cc3C2)c1 (stereo not given)	.	.	0.4%	.	.	.
CCCCN(CC)CCNC(=O)c1c(C)oc2ncnc(N3CCOCC3)c12	i	.	-1.1%	.	i	.
CCN(CC)c1ccc(C2=NNC(=O)CC2C)cc1[N+](=O)[O-] (stereo not given)	0.206µM*	-0.1%	-7.6%[38.3 µM]	9.7%	?	-9.4%
CN1CCC(Oc2ccc(Sc3ccccc3)cc2)CC1	?	10.8%	-1.6%	31.3%	?	-0.2%
